These results are taken from PMC5540273 (PLoS ONE, 2017).

Some test systems named below: WNK1; WNK2; WNK3; WNK4; ZAK; ZAP70; p38-delta.
Holding throughout (conditions): concentration: 1 μM,replicates: in singlicate; n = 1
The test system of another assay is T1, YANK1.
T1 construct: gene STK32A

For a further assay, the system named is T2, YANK2.
T2 construct: gene STK32B

The next assay deals with T3, YANK3.
T3 construct: gene STK32C

A further assay has as its system T4, YES.
T4 construct: gene YES1

In another assay the test system is T5, YSK1.
T5 construct: gene STK25

The subject of a further assay is T6, YSK4.
T6 construct: gene MAP3K19

For another assay, the system named is T7, p38-alpha.
T7 construct: gene MAPK14

A further assay deals with T8, p38-beta.
T8 construct: gene MAPK11

The next assay concerns T9, p38-gamma.
T9 construct: gene MAPK12
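Further: KINOMEscan kinase panel screen.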

`CC(C)Nc1cc(-c2ccc3c(N)n[nH]c3c2)nc(N)n1` [GSK2221681]: the “%Inh” value in the assay on WNK1 is on record as 0%; with WNK2, 0%; with WNK3, 0%; in the assay with WNK4, 0%; with YANK1 it was 37%; in the assay on YANK2, 0%. The “%Inh” value is 2% with YANK3; 4% in the assay with YES; 14% with YSK1; 41% in the assay with YSK4; 0% in the assay with ZAK; 0% in the assay with ZAP70. Also, the “%Inh” value was determined as 0% with p38-alpha, 0% in the assay on p38-beta, 1% in the assay with p38-delta and 2% in the assay on p38-gamma.

Turning to `CN(C)CCOc1ccc(-c2cc(-c3c[nH]nc3-c3ccccn3)ccn2)cc1` [GW835314], the “%Inh” value with WNK1 stood at 9%; in the assay on WNK2, 13%; in the assay on WNK3, 0%; in the assay on WNK4 it was 0%; in the assay with YANK1 it was 89%; in the assay on YANK2, 0%. The “%Inh” value in the assay on YANK3 stood at 0%; in the assay on YES, 55%; in the assay with YSK1, 0%; in the assay on YSK4, 28%; in the assay on ZAK, 60%; in the assay on ZAP70 it was 11%. Further, the “%Inh” value with p38-alpha is on record as 16%; with p38-beta, 4%; with p38-delta, 0%; with p38-gamma it was 27%.

For `O=C(NCCCN1CCOC1=O)c1cnc(NCc2cc(Cl)ccc2Cl)nc1NC1CCCC1`, the “%Inh” value was determined as 0% in the assay with WNK1; 0% in the assay on WNK2; 0% in the assay with WNK3; 18% with WNK4; 0% with YANK1; 0% in the assay with YANK2. Further, the “%Inh” value in the assay with YANK3 worked out at 2%; in the assay with YES it was 31%; in the assay on YSK1, 0%; with YSK4, 11%; with ZAK, 10%; in the assay with ZAP70, 0%. Moreover, the “%Inh” value came to 9% in the assay on p38-alpha, 0% in the assay with p38-beta, 44% with p38-delta and 1% with p38-gamma.

As to `Cc1ccc(-n2nc(C(C)(C)C)cc2NC(=O)Nc2ccc(OCCN3CCOCC3)c3ccccc23)cc1` [GW839464], the “%Inh” value with WNK1 was 0%; with WNK2 it was 1%; in the assay with WNK3, 0%; in the assay with WNK4, 0%; with YANK1, 0%; in the assay with YANK2 it was 0%. Besides, the “%Inh” value in the assay with YANK3 is reported as 0%; in the assay on YES, 32%; with YSK1, 0%; in the assay on YSK4 it was 0%; with ZAP70 it was 0%; in the assay with p38-beta, 56%. Further, the “%Inh” value in the assay with p38-delta was 90.5%.

In the case of `Cc1n[nH]c2ccc(-c3cc(OC[C@@H](N)Cc4ccccc4)cnc3-c3ccoc3)cc12.O=C(O)C(F)(F)F.O=C(O)C(F)(F)F` [GSK507358], the “%Inh” value amounted to 8% with WNK1; 11% in the assay on WNK2; 0% in the assay with WNK3; 6% in the assay on WNK4; 72% in the assay on YANK1; 90.5% in the assay on YANK2. Moreover, the “%Inh” value turned out to be 47% in the assay with YANK3; 22% in the assay with YES; 22% in the assay with YSK1; 99.8% in the assay with YSK4; 0% with ZAK; 0% with ZAP70. Also, the “%Inh” value in the assay on p38-beta was determined as 0%; in the assay on p38-delta, 50%; with p38-gamma, 33%.

With `CN(C)CC(O)COc1ccc(Nc2nccc(-c3cnn4nc(N5CCOCC5)ccc34)n2)cc1` (stereo not drawn) [GW767488], the “%Inh” value in the assay with WNK1 was found to be 18%; with WNK2 it was 0%; with WNK3 it was 18%; with WNK4, 0%; with YANK1 it was 29%; in the assay with YANK2 it was 0%. Also, the “%Inh” value in the assay on YANK3 is on record as 0%; with YES, 0%; with YSK1 it was 17%; in the assay with YSK4 it was 90%; in the assay with ZAK, 14%; in the assay with ZAP70, 36%. Further, the “%Inh” value in the assay with p38-alpha is 6%; in the assay on p38-beta it was 23%; with p38-delta, 38%; in the assay on p38-gamma, 73%.

For the compound `CCn1c(-c2nonc2N)nc2c(C#CC(C)(C)O)nc(OCCN)cc21.Cl.Cl` [GSK902056], the “%Inh” value in the assay with WNK1 stood at 12%; in the assay with WNK2, 24%; in the assay on WNK3, 28%; with WNK4 it was 2%; in the assay with YANK1 it was 12%; with YANK2, 0%. The “%Inh” value in the assay on YANK3 amounted to 35%; with YES, 19%; in the assay with YSK1, 0%; in the assay with YSK4, 99.7%; in the assay on ZAK, 14%; in the assay on ZAP70, 0%. Moreover, the “%Inh” value in the assay with p38-alpha came to 0%; with p38-beta, 0%; in the assay with p38-delta, 16%; in the assay with p38-gamma it was 0%.

For `Cc1cc(C(=O)Nc2ccc(Oc3ccc4nc(NC(=O)C5CC5)cn4n3)cc2)nn1-c1ccccc1`, the “%Inh” value with WNK1 came out at 0%; with WNK2 it was 0%; with WNK3, 0%; in the assay with WNK4, 10%; in the assay on YANK1, 0%; in the assay on YANK2 it was 3%. In addition, the “%Inh” value in the assay on YANK3 was 0%; with YES, 25%; in the assay with YSK1 it was 1%; with YSK4, 1%; in the assay on ZAK it was 48%; with ZAP70, 0%. For the same compound, the “%Inh” value with p38-alpha worked out at 11%; in the assay on p38-beta it was 27%; in the assay with p38-delta, 0%; in the assay with p38-gamma, 52%.

Regarding `CCN(CC)CCCCNc1ncc2cc(-c3c(Cl)cccc3Cl)c(NC(=O)NC(C)(C)C)nc2n1`, the “%Inh” value in the assay with WNK1 stood at 0%; in the assay with WNK2, 51%; in the assay on WNK3, 0%; in the assay with WNK4, 0%; with YANK1, 53%; in the assay with YANK2, 32%. The “%Inh” value turned out to be 0% in the assay on YANK3; 94.6% in the assay with YES; 58% in the assay on YSK1; 49% in the assay with YSK4; 1% with ZAK; 0% in the assay on ZAP70. Further, the “%Inh” value in the assay on p38-alpha is given as 98.2%; in the assay with p38-beta, 81%; in the assay with p38-delta, 28%; in the assay with p38-gamma, 26%.

As for `Cc1ccc2c(-c3ccncc3)c(-c3ccc(F)cc3)nn2c1.Cl` [GW461484], the “%Inh” value in the assay on WNK1 stood at 0%; in the assay with WNK2, 0%; in the assay on WNK3, 26%; with WNK4, 22%; in the assay on YANK1 it was 31%; in the assay with YANK2 it was 15%. Besides, the “%Inh” value turned out to be 12% in the assay on YANK3; 0% with YES; 7% in the assay with YSK1; 0% in the assay on YSK4; 14% in the assay on ZAK; 0% in the assay with ZAP70. The “%Inh” value in the assay on p38-alpha is recorded as 99.9%; in the assay on p38-beta it was 39%; in the assay with p38-delta, 13%; in the assay with p38-gamma, 12%.

As to `NC(=O)c1cc(-c2ccccc2)cc2c(C3CCNCC3)c[nH]c12` [GSK301362], the “%Inh” value in the assay with WNK1 came out at 11%; with WNK2, 6%; in the assay on WNK3 it was 17%; with WNK4, 41%; in the assay on YANK1 it was 4%; with YANK2 it was 0%. The “%Inh” value is 26% in the assay on YANK3; 24% with YES; 1% with YSK1; 50% in the assay with YSK4; 0% in the assay on ZAK; 0% in the assay with ZAP70. For the same compound, the “%Inh” value in the assay on p38-alpha is given as 0%; in the assay with p38-beta it was 0%; in the assay on p38-delta it was 35%; with p38-gamma it was 0%.

For `Cl.Cl.NC[C@H](Cc1ccc(C(F)(F)F)cc1)NC(=O)c1cc(Br)c(-c2ccnc3[nH]ccc23)s1` [GSK1487252], the “%Inh” value in the assay with WNK1 is on record as 10%; with WNK2, 0%; with WNK3 it was 13%; with WNK4 it was 39%; in the assay on YANK1, 56%; with YANK2, 69%. For the same compound, the “%Inh” value turned out to be 13% with YANK3; 19% in the assay with YES; 30% in the assay on YSK1; 88% in the assay on YSK4; 0% in the assay on ZAK; 0% with ZAP70. Moreover, the “%Inh” value came out at 0% in the assay on p38-alpha, 0% in the assay with p38-beta, 12% with p38-delta and 38% in the assay with p38-gamma.

In the case of `Cl.Cl.Nc1nc(-c2ccc3c(N)n[nH]c3c2)cc(N2CCCC(NC(=O)c3ccccc3)C2)n1` (stereo not drawn) [GSK2286775], the “%Inh” value worked out at 37% with WNK1; 10% in the assay with WNK2; 19% with WNK3; 0% in the assay with WNK4; 0% with YANK1; 0% with YANK2. For the same compound, the “%Inh” value in the assay with YANK3 stood at 0%; in the assay on YES it was 14%; with YSK1, 22%; in the assay with YSK4, 36%; in the assay with ZAK it was 100%; in the assay with ZAP70, 0%. The “%Inh” value is on record as 0% in the assay with p38-alpha, 0% with p38-beta, 21% with p38-delta and 21% with p38-gamma.
